Results filed as inconclusive are left out. Active and inactive are the calls of the source. The calls were made as follows: active = hit-call score of the fitted dose curve at least 0.9, where 1 is the maximum; inconclusive = response in the unintended direction; inactive = score below 0.9.

Drawing on PubChem BioAssay (EPA / NIEHS), this text covers outcome and AC50 for 48 molecules.

Test [1] concerns the target Cellular tumor antigen p53 (Homo sapiens) (UniProt P04637). In words: TOX21_p53_BLA_p2_ratio: Tox21 HCT-116 p53 Agonism Beta-lactamase Assay, Ratio, Phase 2 (AID 2283592). The essentials:
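Cleaved-to-uncleaved substrate ratio (460 vs 530 nm) measured in HCT116 cells with an inducible beta-lactamase reporter linked to p53 activity. Compounds incubated 16 h at 37C before 2 h room-temperature CCF4-AM loading.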

The nature of test [2]: TOX21_p53_BLA_p3_viability: Viability Assessment in the Tox21 HCT-116 p53 Agonism Beta-lactamase Assay, Phase 3 (AID 2283593).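 Also: cells exposed to compound for 16 h before reading.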 In short, it runs like this: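 HCT-116 cells (4000/well) rested 5 h at 37C, then got DMSO compounds by pin tool (217-fold dilution) for 16 h at 37C, 5% CO2. After the bla read, CellTiter-Glo was added and luminescence read at 30 min, room temperature.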

Test [3] deals with Cellular tumor antigen p53 (Homo sapiens) (UniProt P04637). Description: TOX21_p53_BLA_p3_ratio: Tox21 HCT-116 p53 Agonism Beta-lactamase Assay, Ratio, Phase 3 (AID 2283596). In short, it runs like this:
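Cells were seeded at 4000/well, rested 5 h at 37C, then dosed with DMSO compound solutions (217-fold dilution) for 16 h. CCF4-AM substrate was loaded for 2 h at room temperature, and the 460/530 nm emission ratio was fitted for gain of signal versus DMSO.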

A short description of test [4]: TOX21_p53_BLA_p4_viability: Viability Assessment in the Tox21 HCT-116 p53 Agonism Beta-lactamase Assay, Phase 4 (AID 2283597).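 Also: hits lower the luminescence signal meaning cytotoxicity.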 The essentials:
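Viability is taken as cellular ATP: after 16 h compound exposure of HCT116 cells and a 2 h room-temperature CCF4-AM substrate step, CellTiter-Glo reagent is added and luminescence is measured 30 min later.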

Test [5] has as its target Cellular tumor antigen p53 (Homo sapiens) (UniProt P04637). Description: TOX21_p53_BLA_p4_ratio: Tox21 HCT-116 p53 Agonism Beta-lactamase Assay, Ratio, Phase 4 (AID 2283601). In short, it runs like this:
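HCT116 cells carrying an inducible beta-lactamase reporter were plated at 4000 cells/well, rested 5 h, then exposed to compounds in DMSO (217-fold dilution) for 16 h at 37C. CCF4-AM substrate was loaded 2 h at room temperature; 460/530 nm emission ratio scored gain-of-signal versus DMSO.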

Test [6] shares this target. Description: TOX21_p53_BLA_p5_ratio: Tox21 HCT-116 p53 Agonism Beta-lactamase Assay, Ratio, Phase 5 (AID 2283599). In short, it runs like this:
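HCT-116 cells carrying a p53-inducible beta-lactamase reporter were seeded at 4000 cells/well and dosed after 5 h with compound in DMSO (217-fold dilution). After 16 h at 37C, CCF4-AM substrate was added for 2 h, and the 460/530 nm emission ratio was scored as gain-of-signal versus DMSO.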

A short description of test [7]: TOX21_p53_BLA_p5_viability: Viability Assessment in the Tox21 HCT-116 p53 Agonism Beta-lactamase Assay, Phase 5 (AID 2283600). In short, it runs like this: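 Viability is taken from cellular ATP content, measured by luciferase luminescence in the same wells after the beta-lactamase ratio read. Cells are seeded at 4000 per well and exposed to DMSO-dissolved compounds, diluted 217-fold, for 16 h.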

Sequence of Cellular tumor antigen p53 (Homo sapiens) (P04637 whole entry, looked up): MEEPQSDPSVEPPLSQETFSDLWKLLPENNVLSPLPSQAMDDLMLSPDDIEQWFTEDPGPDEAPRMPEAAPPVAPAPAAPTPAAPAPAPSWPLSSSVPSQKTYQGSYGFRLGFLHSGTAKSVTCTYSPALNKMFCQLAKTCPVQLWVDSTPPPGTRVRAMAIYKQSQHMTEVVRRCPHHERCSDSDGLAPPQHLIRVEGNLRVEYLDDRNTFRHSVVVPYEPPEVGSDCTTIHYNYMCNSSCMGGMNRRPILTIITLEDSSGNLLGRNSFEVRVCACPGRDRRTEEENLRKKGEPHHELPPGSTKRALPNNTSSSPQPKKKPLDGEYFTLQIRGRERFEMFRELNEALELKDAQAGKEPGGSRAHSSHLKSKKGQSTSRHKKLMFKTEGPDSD

Consider `CC(CCc1ccc(O)cc1)NCCc1ccc(O)c(O)c1` (stereo not given), for which the outcome in test [1], in test [2], in test [3] and in test [4] was inactive. The AC50 in test [5] is 43.6 µM (active).
For the molecule `CCCc1ccc(C(=O)O)cc1`, the outcome in test [1], in test [2], in test [3], in test [6], in test [7] and in test [5] was inactive.
As for `O=Cc1ccccc1[N+](=O)[O-]`, the AC50 in test [1] is 70.6 µM (active); in test [6], 68 µM (active). In addition, the molecule was called inactive in test [2], in test [3], in test [7] and in test [5].
Consider `COCC(C)OC(C)=O` (stereo not given), for which the result in test [1], in test [2], in test [3] and in test [6] was inactive.
For `Clc1cc(Cl)cc(Cl)c1`, the outcome in test [1], in test [2], in test [3], in test [4], in test [7] and in test [5] was inactive.
Regarding `N[C@H](CO)C(=O)O`, the outcome in test [1], in test [2], in test [3], in test [6], in test [7] and in test [5] was inactive.
For `O=C(O)Cc1nn(Cc2ccc(Br)cc2F)c(=O)c2ccccc12`, the outcome in test [1], in test [2], in test [3], in test [6], in test [7] and in test [5] was inactive.
As for `CC(S)C(C)S` (stereo not given), the result in test [1], in test [2], in test [3], in test [6], in test [7] and in test [5] was inactive.
In the case of `NCCS(=O)(=O)O`, the outcome in test [1], in test [2], in test [3], in test [6], in test [7] and in test [5] was inactive.
As for `CCOC(=O)c1ccccc1O`, the outcome in test [1], in test [2], in test [3], in test [6] and in test [7] was inactive.
Take `CCCCNc1ccc(C(=O)OCCN(C)C)cc1`: the outcome in test [1], in test [2], in test [3], in test [6], in test [7] and in test [5] was inactive.
Consider `CC[N+](CC)(CC)CCOc1ccc(/C=C/c2ccccc2)cc1`, for which the result in test [1], in test [2], in test [3], in test [6], in test [7] and in test [5] was inactive.
As to `CCCCC(CC)CN` (stereo not given), the result in test [1], in test [2], in test [3], in test [4] and in test [5] was inactive.
`CC(C(=O)O)c1cccc(Oc2ccccc2)c1` (stereo not given): the outcome in test [1], in test [2], in test [3], in test [6] and in test [7] was inactive.
For the molecule `Cc1cc(C(C)(C)C)cc(C)c1CC1=NCCN1`, the outcome in test [1], in test [2], in test [3], in test [6], in test [7] and in test [5] was inactive.
With `C=CC1CO1` (stereo not given), the result in test [1], in test [2], in test [3], in test [6], in test [7] and in test [5] was inactive.
With `Cc1cccc(C)c1NC(=O)CC12CCCN1CCC2`, the result in test [1], in test [2], in test [3], in test [6], in test [7] and in test [5] was inactive.
`CCN(CC)CCNC(=O)COc1ccc(Cl)cc1`: the result in test [1], in test [2], in test [3], in test [4] and in test [5] was inactive.
Regarding `O=C1Nc2ccc([N+](=O)[O-])cc2C1=O`, the AC50 in test [1] is 74.4 µM (active); in test [3] it was 85.2 µM (active); in test [6], 82.1 µM (active); in test [5] it was 72.8 µM (active). The molecule was called inactive in test [2] and in test [7].
Take `CC[C@H](C)[C@H](N)C(=O)O`: the result in test [1], in test [2], in test [3] and in test [6] was inactive.
In the case of `CC(=O)NC(Cc1ccccc1)C(=O)O` (stereo not given), the result in test [1], in test [2], in test [3], in test [4], in test [7] and in test [5] was inactive.
With `CCc1cc(S(=O)(=O)O)c2cc(C(C)C)cccc1-2`, the result in test [1], in test [2], in test [3], in test [6], in test [7] and in test [5] was inactive.
For `CC(=O)CC(=O)Nc1ccc2[nH]c(=O)[nH]c2c1`, the result in test [1], in test [2], in test [3] and in test [6] was inactive.
Take `CCCCCCCCOCCC#N`: the outcome in test [1], in test [2], in test [3], in test [6], in test [7] and in test [5] was inactive.
For the molecule `C[N+]12CCC(CC1)C(OC(=O)C(O)(c1ccccc1)c1ccccc1)C2` (stereo not given), the result in test [1], in test [2], in test [3], in test [4] and in test [5] was inactive.
As for `C=C[C@]1(C)C[C@@H](OC(=O)CO)[C@]2(C)[C@H](C)CC[C@]3(CCC(=O)[C@H]32)[C@@H](C)[C@@H]1O`, the outcome in test [1], in test [2], in test [3], in test [4], in test [7] and in test [5] was inactive.
For the molecule `C=COCC(C)C`, the result in test [1], in test [2], in test [3] and in test [6] was inactive.
On to `N#Cc1c(F)cccc1F`, for which the result in test [1], in test [2], in test [3], in test [6], in test [7] and in test [5] was inactive.
Consider `N=c1nc(N2CCCCC2)cc(N)n1O`, for which the outcome in test [1], in test [2], in test [3], in test [6] and in test [5] was inactive.
Take `C[C@]1(Cn2ccnn2)[C@H](C(=O)O)N2C(=O)C[C@H]2S1(=O)=O`: the outcome in test [1], in test [2], in test [3], in test [6] and in test [5] was inactive.
With `C=C1CC[C@@H]2[C@](C)(CO)[C@H](O)CC[C@@]2(C)[C@@H]1C/C=C1/C(=O)OC[C@H]1O`, the result in test [1], in test [2], in test [3], in test [6] and in test [5] was inactive.
Consider `CCCCCCCC(=O)Oc1c(Br)cc(C#N)cc1Br`, for which the AC50 in test [1] is 67.3 µM (active). Besides, the molecule was classed as inactive in test [2], in test [3], in test [6] and in test [5].
With `CCCCC(C)(O)C/C=C/[C@H]1[C@H](O)CC(=O)[C@@H]1CCCCCCC(=O)OC` (stereo not given in full), the result in test [1], in test [2], in test [3], in test [6] and in test [5] was inactive.
Consider `COc1cc(C(=O)NCc2ccc(OCCN(C)C)cc2)cc(OC)c1OC`, for which the result in test [1], in test [2], in test [3], in test [6], in test [7] and in test [5] was inactive.
In the case of `CO/N=C(\C(=O)N[C@@H]1C(=O)N2C(C(=O)O)=C(CSc3cnns3)CS[C@H]12)c1csc(N)n1`, the outcome in test [1], in test [2], in test [3], in test [6] and in test [5] was inactive.
For `O=C(Oc1ccccc1)Oc1ccccc1`, the outcome in test [1], in test [2], in test [3], in test [6], in test [7] and in test [5] was inactive.
Consider `CCN(CC)CCNC(=O)c1ccc(NC(C)=O)cc1`, for which the result in test [1], in test [2], in test [3], in test [6], in test [7] and in test [5] was inactive.
Consider `CC(C)CC(C)(N)C#N` (stereo not given), for which the outcome in test [1], in test [2], in test [3], in test [6], in test [7] and in test [5] was inactive.
Regarding `CO[Si](CCCCl)(OC)OC`, the outcome in test [1], in test [2], in test [3], in test [6] and in test [5] was inactive.
For the molecule `CCCCOC(=O)/C=C\C(=O)OCCCC`, the outcome in test [1], in test [2], in test [3], in test [6], in test [7] and in test [5] was inactive.
`Cc1cc2cc3c(C)cc(=O)oc3c(C)c2o1`: the outcome in test [1], in test [2], in test [3], in test [6] and in test [5] was inactive.
As to `Cn1nnc2c(C(N)=O)ncn2c1=O`, the result in test [1], in test [2], in test [3], in test [6], in test [7] and in test [5] was inactive.
As for `CN1C(C(=O)Nc2ccccn2)=C(O)c2ccccc2S1(=O)=O`, the result in test [1], in test [2], in test [3], in test [6], in test [7] and in test [5] was inactive.
Regarding `c1ccc(CSCc2ccccc2)cc1`, the result in test [1], in test [2], in test [3], in test [6], in test [7] and in test [5] was inactive.
Consider `C[C@]12CCC(=O)C=C1CC[C@@H]1[C@@H]2[C@@H](O)C[C@@]2(C)[C@H]1CC[C@]2(O)C(=O)COP(=O)(O)O`, for which the outcome in test [1], in test [2], in test [3], in test [6], in test [7] and in test [5] was inactive.
For `COc1cc2c3cc1Oc1cc(ccc1O)C[C@@H]1c4c(cc(OC)c(O)c4Oc4ccc(cc4)C[C@@H]3N(C)CC2)CC[N+]1(C)C`, the outcome in test [1], in test [2], in test [3], in test [6], in test [7] and in test [5] was inactive.
Regarding `CC(C)NCC(O)COc1cccc2[nH]ccc12` (stereo not given), the outcome in test [1], in test [2], in test [3], in test [6] and in test [5] was inactive.
In the case of `CC(=O)CC(=O)c1ccccc1`, the result in test [1], in test [2], in test [3], in test [6], in test [7] and in test [5] was inactive.

As a reminder, the AC50 is the concentration at which the activity in the assay is half-maximal.
